29 compounds from PubChem BioAssay (NCATS) can be followed below.

Where “and” joins values, the source holds several entries; their conditions need not be identical. Equal values may be shown once. Inconclusive results are not listed. Calls of active or inactive are those of the source. Unless noted, calls follow the shape of the dose curve; as a rule, active = well fitted activation curve with a large enough effect; inconclusive = small, poorly fitted or top-dose-only effect; inactive = flat fitted curve, though single readings scatter.

Chain of Tumor necrosis factor (Homo sapiens) (P01375 whole entry, looked up): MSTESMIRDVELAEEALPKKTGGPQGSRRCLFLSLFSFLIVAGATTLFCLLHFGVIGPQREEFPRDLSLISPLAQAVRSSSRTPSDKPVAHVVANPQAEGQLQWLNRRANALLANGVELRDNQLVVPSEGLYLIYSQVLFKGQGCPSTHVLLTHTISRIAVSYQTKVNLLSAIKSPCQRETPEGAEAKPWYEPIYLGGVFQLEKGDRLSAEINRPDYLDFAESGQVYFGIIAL

One assay addresses Tumor necrosis factor (Homo sapiens) (UniProt P01375). Nature of the assay: qHTS assay to identify small molecules that stimulate Tumor Necrosis Factor-alpha (TNF-alpha) secretion (AID 651757; active = well fitted curve in the direction sought with a large enough effect in the signal ratio; the % refers to the signal ratio; also: 0% is about no effect). Conditions: Human cells, HTRF 665/615 ratio; series mostly up to 92.2 µM. The method in brief:
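Secreted TNF-alpha quantified by TR-FRET sandwich of two labeled anti-TNF-alpha antibodies, incubated 3 hr at room temperature. Preceded by 17 hr, 37 C compound treatment of THP-1 cells at 3000 cells/well.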
Turning to `Cc1cn([C@H]2C[C@H](N=[N+]=[N-])[C@@H](CO)O2)c(=O)[nH]c1=O`, the result was inactive.

For the compound `Cn1c(=O)c2c(ncn2C)n(C)c1=O`, the result was inactive.

Regarding `Cn1c(=O)c2[nH]cnc2n(C)c1=O`, the result was inactive.

For the compound `COc1ccc2c(c1)c(CC(=O)O)c(C)n2C(=O)c1ccc(Cl)cc1`, the outcome was inactive.

Regarding `Cc1ccc(-c2cc(C(F)(F)F)nn2-c2ccc(S(N)(=O)=O)cc2)cc1`, the outcome was inactive.

For the compound `CC(C)NCC(O)c1ccc(O)c(O)c1` (stereo not drawn), the result was inactive.

Turning to `COc1cc2c(c(OC)c1OC)-c1ccc(OC)c(=O)cc1[C@@H](NC(C)=O)CC2`, the result was inactive.

Regarding `NS(=O)(=O)c1cc2c(cc1Cl)NCNS2(=O)=O`, the result was inactive.

For the compound `Clc1ccc(C(c2ccccc2Cl)C(Cl)Cl)cc1` (stereo not drawn), the outcome was inactive.

For `Nc1ccn([C@H]2CC[C@@H](CO)O2)c(=O)n1`, the outcome was inactive.

On to `Cc1cn([C@H]2C=C[C@@H](CO)O2)c(=O)[nH]c1=O`, for which the result was inactive.

Regarding `NCCS(=O)(=O)O`, the outcome was inactive.

With `CC(C)C(=O)Nc1ccc([N+](=O)[O-])c(C(F)(F)F)c1`, the result was inactive.

Turning to `CCC1(c2ccccc2)C(=O)NCNC1=O`, the result was inactive.

On to `COc1ccc(CCN(C)CCCC(C#N)(c2ccc(OC)c(OC)c2)C(C)C)cc1OC` (stereo not drawn), for which the outcome was inactive.

Take `O=c1[nH]cc(F)c(=O)[nH]1`: the outcome was inactive.

`CC(COc1ccccc1)N(CCCl)Cc1ccccc1` (stereo not drawn): the result was inactive.

System in a further assay: not listed separately
The assay can be described thus: qHTS assay for environmental chemicals that activate the Aryl hydrocarbon Receptor (AhR) signaling pathway (AID 651777). Also: nearly all actives have a fitted effect of over 15% in size. Also: potency is read from the fitted curve at half-maximal effect. As to activation: % of control where 0% means no effect. To be noted: 1A2-DRE human hepatoma cells, luciferase, 24 h; activation: hits give high values. An outline of the steps:
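Human hepatoma 1A2-DRE cells stably carrying a DRE/CYP1A2 promoter–luciferase reporter, 1,200 cells/well, exposed to compound 24 hr at 37 C. Luciferase read by One-Glo luminescence after 30 min at room temperature; increased signal marks AhR activation.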
Take `Cc1cn([C@H]2C[C@H](N=[N+]=[N-])[C@@H](CO)O2)c(=O)[nH]c1=O`: the activation is -0.858% (inactive) and 1.65% (inactive).

In the case of `Cn1c(=O)c2c(ncn2C)n(C)c1=O`, the activation is -0.0272% (inactive) and 0.654% (inactive).

In the case of `C[C@](N)(Cc1ccc(O)c(O)c1)C(=O)O`, the activation was -1.04% (inactive).

For the compound `Cn1c(=O)c2[nH]cnc2n(C)c1=O`, the activation was 3.65% (inactive).

Regarding `O=c1c(-c2ccc(O)cc2)coc2cc(O)cc(O)c12`, the Potency was 12.6 µM (active).

`O=C(CCCN1CCC(O)(c2ccc(Cl)cc2)CC1)c1ccc(F)cc1`: the activation is -0.128% (inactive).

Consider `COc1ccc2c(c1)c(CC(=O)O)c(C)n2C(=O)c1ccc(Cl)cc1`, for which the activation was 0.534% (inactive) and -1.07% (inactive).

Turning to `O=C(c1ccc(OCCN2CCCCC2)cc1)c1c(-c2ccc(O)cc2)sc2cc(O)ccc12`, the activation is -4.31% (inactive).

For the compound `Cn1cnc2c1c(=O)[nH]c(=O)n2C`, the activation is 2.86% (inactive).

For `Cc1ccc(-c2cc(C(F)(F)F)nn2-c2ccc(S(N)(=O)=O)cc2)cc1`, the activation is -1.91% (inactive).

As for `O=C(Nc1ccc([N+](=O)[O-])cc1Cl)c1cc(Cl)ccc1O`, the Potency was 1.41 µM (active).

Take `COc1ccc2[nH]cc(CCNC(C)=O)c2c1`: the activation is 0.634% (inactive) and 1.82% (inactive) and 3.42% (inactive).

As to `CC(C)NCC(O)c1ccc(O)c(O)c1` (stereo not drawn), the activation is 0.956% (inactive) and 0.375% (inactive).

In the case of `COc1cc2c(c(OC)c1OC)-c1ccc(OC)c(=O)cc1[C@@H](NC(C)=O)CC2`, the activation was -0.775% (inactive) and -1.98% (inactive) and -0.55% (inactive).

For `CCOC(=O)C(C)(C)Oc1ccc(Cl)cc1`, the activation was 0.305% (inactive).

Take `CN(C)CCOC(c1ccccc1)c1ccccc1`: the activation is 0.827% (inactive).

For the compound `CC(C)Cc1ccc(C(C)C(=O)O)cc1` (stereo not drawn), the activation is -1.21% (inactive).

In the case of `NS(=O)(=O)c1cc2c(cc1Cl)NCNS2(=O)=O`, the activation is 0.0029% (inactive) and 2.21% (inactive).

In the case of `Clc1ccc(C(c2ccccc2Cl)C(Cl)Cl)cc1` (stereo not drawn), the activation was 2.12% (inactive) and 0.378% (inactive).

For the compound `Cc1cn([C@H]2C=C[C@@H](CO)O2)c(=O)[nH]c1=O`, the activation is 0.0815% (inactive) and -0.191% (inactive) and -0.434% (inactive).

As to `NCCS(=O)(=O)O`, the activation was -0.375% (inactive).

Take `CC(C)C(=O)Nc1ccc([N+](=O)[O-])c(C(F)(F)F)c1`: the activation was 3.62% (inactive) and 3.92% (inactive).

For the compound `Nc1c2c(nc3ccccc13)CCCC2`, the activation was 11.6% (inactive).

Regarding `CCC1(c2ccccc2)C(=O)NCNC1=O`, the activation was -1.18% (inactive) and 8.62% (inactive).

Take `O=c1[nH]cc(F)c(=O)[nH]1`: the activation is -0.168% (inactive).

Take `CC#C[C@]1(O)CC[C@H]2[C@@H]3CCC4=CC(=O)CCC4=C3[C@@H](c3ccc(N(C)C)cc3)C[C@@]21C`: the activation is 14.1% (inactive).
